Sampled rows, rich in hits. Any-hit rate of the full collection: about 11%.
NPSR antagonist: antagonists of human neuropeptide S receptor cAMP signaling. CHO-NPSR cells, cAMP TR-FRET, antagonist mode. Q6W5P4. 220,000 compounds, 1% hits. Potency, µM (top dose mostly 38.3 µM), for inactives: at the highest dose activity change, negative = inhibition, usual class: inhibitors; active means well fitted curve in the direction sought with a large enough effect; inconclusive means small, poorly fitted or top-dose-only effect, or another doubt; inactive means no such curve, though single readings can be large; an effect the other way counts as inactive or inconclusive; further: potency means the concentration at half of the fitted maximal effect; nearly all actives have a fitted effect of over 50% in size
Target sequence (Q6W5P4 whole entry, looked up): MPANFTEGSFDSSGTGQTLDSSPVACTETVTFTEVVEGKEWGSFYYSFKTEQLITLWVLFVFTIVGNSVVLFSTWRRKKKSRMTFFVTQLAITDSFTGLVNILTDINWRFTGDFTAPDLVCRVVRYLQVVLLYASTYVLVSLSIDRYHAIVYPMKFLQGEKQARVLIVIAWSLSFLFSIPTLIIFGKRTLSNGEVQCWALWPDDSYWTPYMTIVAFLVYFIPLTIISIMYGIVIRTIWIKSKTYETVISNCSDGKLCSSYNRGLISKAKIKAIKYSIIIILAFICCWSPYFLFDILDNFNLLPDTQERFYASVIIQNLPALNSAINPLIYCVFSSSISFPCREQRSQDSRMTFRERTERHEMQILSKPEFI
IMPase inh: membrane-permeable compound that blocks inositol monophosphatase; P97697; CHO-M1 cells, IP1 accumulation, HTRF TR-FRET ratio; inhibition (IP1 accumulation), % at 46.1 µM; 120,000 tested, under 10 active; active means well fitted curve in the direction sought with a large enough effect in the signal ratio, not every such curve was filed as active; inconclusive means small, poorly fitted or top-dose-only effect, or a change in a side signal; inactive means no such curve, though single readings can be large or run the other way; the % refers to the signal ratio;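 further: cells stimulated with carbachol in lithium chloride buffer; plate controls were DMSO basal wells for no effect and reference inhibitor wells for full effect; higher means more IMPase inhibition seen as more IP1 and lower FRET ratio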
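Carbachol-driven Gq signalling in CHO-M1 cells (2000/well) generates IP1. Compounds that block IMPase raise IP1 and so reduce the FRET signal from Eu-anti-IP1 and d2-IP1 after a 10 min room-temperature lysis.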
PNC inhibitor: perinucleolar compartment assembly inhibition; 140,000 compounds, 3.1% hits; activity change (PNC), negative = inhibition, % at 10 µM; PC3M PTB-GFP, PNC prevalence imaging, 16 h; active compounds read low; AID 2417;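 active means readout at or below -70, meaning at least 70% loss of cells showing the perinucleolar compartment, a nuclear body marking cancer cells; inconclusive means readout between -30 and a set limit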;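 further: plate controls were DMSO wells for no effect and camptothecin positive control wells for full effect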
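PC3M cells stably expressing PTB-GFP, 750–1000 cells/well, treated 16 h at 37 °C with compound (23 nl of library stock), in duplicate. After paraformaldehyde fixation and Hoechst stain, imaged at 20x; PNC prevalence scored by image analysis.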
ALDH1A1 block: blocks purified human ALDH1A1 activity; Purified ALDH1A1, NADH fluorescence, propionaldehyde substrate; Potency, µM (doses to about 75.3 µM), without a hit: top-dose activity, negative = inhibition, usual class: inhibitors; 220,000 compounds, 7.3% hits;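 further: potency means the concentration at half of the fitted maximal effect; plate controls were no enzyme wells and a reference inhibitor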
IMPase Li inh: IMPase inhibition in cells with lithium potentiation. CHO-M1 cells, IP1 TR-FRET (IP-One), carbachol + lithium. Potency, µM (titrated, usually from 59.4 µM), for inactives: top-dose activity, negative = IMPase inhibition, hits mostly inhibitors. 210,000 compounds, 0.35% hits; active means well fitted curve in the direction sought with a large enough effect; inconclusive means small, poorly fitted or top-dose-only effect, or another doubt; inactive means no such curve, though single readings can be large; an effect the other way counts as inactive or inconclusive;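 further: IP1 builds up when IMPase is blocked and the TR-FRET signal falls; potency means the concentration at half of the fitted maximal effect; plate controls were basal vehicle for no effect and high inhibitor control for full effect; nearly all actives have a fitted effect of over 50% in size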
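Steps: plate 2000 CHO-M1 cells per well and culture 16–30 h; add compound and lithium; incubate 30 min, 37C; add d2-IP1 tracer and Eu cryptate anti-IP1 antibody in lysis buffer; read after 10 min at room temperature.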
HPGD inh: HPGD (human) dehydrogenase inhibition. AID 894. 150,000 compounds, 4.3% hits. purified HPGD, NADH fluorescence kinetic, PGE2 substrate. Potency, µM, without a hit: at the top dose activity change, negative = inhibition, most hits filed as inhibitors; further: potency means the concentration at half of the fitted maximal effect
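20 nM HPGD preincubated 15 min at room temperature with compound in 50 mM Tris-HCl pH 8, 0.01% Tween 20. Started with 1 mM NAD+ and 30 uM prostaglandin E2; NADH fluorescence (360/450 nm) read 5 times over 30-s intervals, last minus first.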
Active calls of the source: *; ? = inconclusive; · = no result given; [ ] = remark or other dose. Unless noted, the call rests on the fitted dose curve; in most records, active means well fitted inhibition curve with a large enough effect (not every such curve was filed as active); inconclusive means small, poorly fitted or top-dose-only effect, or another doubt; inactive means no such curve, though single readings can be large or run the other way. Unless noted, on the % scale 0 is the no-effect control and ±100 the full control effect.

SMILES	NPSR antagonist	IMPase inh	PNC inhibitor	ALDH1A1 block	IMPase Li inh	HPGD inh
COc1ccc(Nc2c3c(nc4c(-c5ccccc5)c(C)nn24)CCC3)cc1	-48%	·	4	?	3%	?
CCOC(=O)CSc1nc2cc3c(cc2cc1C)OCO3	-7%	·	·	7%	11%	·
COc1ccccc1N=C1SC(C(=O)Nc2ccc(F)cc2)CC(=O)N1C (centres undefined)	-18%[46.1 µM]	-14	-100*	8%	-5%	-6%
O=C(NS(=O)(=O)c1ccccc1)c1ccccc1F	-1%[46.1 µM]	-2	-122*	4%	16%[38.3 µM]	?
COc1cc(S(=O)(=O)N2CCCCC2)ccc1NC(=O)c1ccccc1Cl	-18%[46.1 µM]	17	-100*	2µM*	7%	-16%
CCOC(=O)c1sc2nc3c(SCCC(=O)O)cc(C(=O)c4cc(OC)ccc4O)cn3c(=O)c2c1C	10µM*	·	·	-15%	7%	·
COc1cccc(-c2ccc(SCC(=O)N3CCc4ccccc43)nn2)c1	-12%	-4	1	20µM*	4%	-22%
CCOC(=O)/C(C#N)=C/c1ccc(OC)c(OC)c1	-3%[46.1 µM]	-3	-10	?	-8%[38.3 µM]	-3%
Cc1cc(C)c2c(CC(=O)O)c(C)[nH]c2c1	-4%	·	·	-13%	6%	·
O=C(CSc1n[nH]c(-c2cc(Cl)ccc2Cl)n1)NCCN1C(=O)CSC1=O	2%	9	26	11%	8%	16µM*
Cc1ccc(OCCN2C(=O)c3ccccc3C2=O)c(C)c1	-17%[46.1 µM]	26	22	5%	14%	22µM*
Cc1ccc(/C=C/C(=O)c2nc3ccccc3[nH]2)cc1	?	7	3	4%	3%[38.3 µM]	-10%
Cc1ccc(Nc2nc(N)nc(CN3CCN(Cc4ccc5c(c4)OCO5)CC3)n2)cc1C	-12%	·	·	7.9µM*	9%	·
Cc1ccc(-c2nnc(Nc3cccc(O)c3)c3ccccc23)cc1S(=O)(=O)N1CCOCC1	·	-12	·	·	·	·
CN1C(=O)C(=C2CCCCCC2)SC1=S	9%[46.1 µM]	9	15	?	14%[38.3 µM]	-22%
Cc1cccc2cc(CN(C(=S)NCC(C)C)C3CCCC3)c(=O)[nH]c12	-21%	13	17	-4%	14%	-9%
c1ccc(-c2cc3c(N4CCOCC4)ncnc3s2)cc1	-6%[46.1 µM]	5	-97*	?	3%[38.3 µM]	?
Cc1ccnc(NC(=O)c2c(O)c3ccccc3n(C)c2=O)c1	-6%[46.1 µM]	-17	-6	-12%	-24%[38.3 µM]	-13%
COc1ccc(C(=O)N2C(=S)NC(=O)/C2=C\c2ccc(C)cc2)cc1	-16%	·	?	?	10%	28µM*
CC(C)=CCC/C(C)=C/CC/C(C)=C/CSc1ccccc1C(=O)O	-18%[46.1 µM]	8	·	4%	16%	-22%
COCCCNC(=O)CC(C)c1ccccc1 (centres undefined)	9%	·	-3	21%	5%	16µM*
CCCCOC(=O)C1=C(C)Nc2ncnn2C1c1ccc(OC)c(OC)c1OC (centres undefined)	-7%	9	34	-5%	14%	0%
O=C(Nc1ccc2c(c1)OCO2)C1CC(c2ccc(Cl)cc2)=NO1 (centres undefined)	-13%[46.1 µM]	4	-6	13%	-7%[38.3 µM]	0%
CCC(=O)Nc1cc(C(C)C)c(O)cc1C	-3%[46.1 µM]	8	-15	9%	0%[38.3 µM]	1%
O=c1c2ccccc2sc2nc(C3CCCCC3)n(Cc3ccco3)c(=O)c12	10µM*	-1	7	1.4µM*	35%[38.3 µM]	16µM*
Cc1ccccc1NC(=O)CN1C(=O)S/C(=C\c2ccc(-c3cc(C(=O)O)ccc3C)o2)C1=O	-15%	·	·	28µM*	11%	·
CCOC(=O)c1c(N)sn(-c2ccccc2)c1=S	-2%[46.1 µM]	10	-5	-1%	16%[38.3 µM]	-13%
COc1ccc(-c2nn(CCC(=O)O)cc2/C=C2\SC(N)=NC2=O)cc1OC	10%	-2	-25	1%	0%	3.2µM*
Cc1cc(C)c(S(=O)(=O)Nc2ccc3c4c(cccc24)CC3)c(C)c1	?	10	-88*	?	12%[38.3 µM]	-13%
CCc1cc(SC#N)cc(C)c1N	-4%	·	·	?	4%	·

Compound activity: PubChem, National Center for Advancing Translational Sciences (NCATS)
